Results published in PubChem BioAssay AID1745848 (National Center for Advancing Translational Sciences (NCATS), 2022).
Screen size: about 2,100 compounds; about 940 (45%) were called active. About 48% were inconclusive and are not listed. So high a share suggests a set chosen from earlier hits. The list shows a part of the results. Unmarked numbers belong to inactive results. Calls follow the shape of the dose curve; as a rule, active = well fitted inhibition curve with a large enough effect; inconclusive = small, poorly fitted or top-dose-only effect; inactive = no such curve, though single readings can be large or run the other way.

Test: Confirmatory qHTS for Inhibitors of ATXN expression; also: nearly all actives have a fitted effect of over 65% in size;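 as to activity change, negative = inhibition: 0% = DMSO vehicle wells and -100% = medium-only wells without cells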
Settings: ATXN2-luciferase reporter cells, luminescence, 24 h; series mostly up to 11.5 µM; activity change, negative = inhibition: at the top concentration
Method in brief: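 Cells carrying ATXN2-luciferase reporter exposed 24 h at 37 C to compound. Viability then read by CellTiter-Fluor (25 uM GF-AFC, 30 min), followed by SteadyGlo luminescence; medium-only wells set 100% inhibition.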
Potency is read from the fitted curve at half-maximal effect.

With `CC(C)(C)c1ccc(NC(=O)N2CCCN(c3c(Cl)cncc3Cl)CC2)cc1` as the compound, how does the “activity change, negative = inhibition” value read?
Its value is -19.3% [at 57.5 µM].

Which Potency does the source give for `Cc1cc(NC(c2cccnc2)c2ccc3cccnc3c2O)no1` (stereo not given) here?
Its Potency is 2.82 µM (active).

With `Cn1nnnc1Sc1ncnc2scc(-c3ccsc3)c12` as the compound, how does the Potency read?
The Potency was 14.1 µM (active).

With `Cc1c(OCC(=O)NC2CC(C)(C)NC(C)(C)C2)ccc2c1oc(=O)c1ccccc12` as the compound, how does the Potency read?
Its Potency is 2.82 µM (active).

With `CC(C)c1ccc2c(c1)C(N1CCNCC1)Cc1ccc(F)cc1S2` (stereo not given) as the compound, how does the Potency read?
The Potency was 28.2 µM (active).

With `O=C(Nc1ccc(OCC(F)(F)C(F)F)c(C(F)(F)F)c1)c1ccc(Cl)cc1` as the compound, how does the Potency read?
The Potency was 3.55 µM (active).

Which “activity change, negative = inhibition” value does the source give for `CCOC(=O)c1ccc(NC(=O)c2nc[nH]c2C(=O)N[C@H](C)c2ccccc2)cc1` here?
The value was -16.6%.

With `C/C(=N\NC(=O)Cc1ccc(Cl)cc1)c1ccccc1O` as the compound, how does the Potency read?
The Potency was 14.1 µM (active).

For `CCOC(=O)c1c(SCCN2CCCCC2)n(-c2ccccc2)c(=S)n(-c2ccccc2)c1=O`, which Potency is on record?
Its Potency is 22.4 µM (active).

For `COc1cc(/C=N\NC(=O)CC#N)ccc1OC/C=C/c1ccccc1`, which Potency is on record?
The Potency was 28.2 µM (active).

Which Potency does the source give for `O=C(N/N=C/c1ccc(O)cc1O)/C(=C/c1ccccc1)CCO` here?
Its Potency is 0.794 µM (active).

Which Potency does the source give for `COc1ccc(Nc2c3ccccc3nc3ccccc23)cc1` here?
The Potency was 14.1 µM (active).

With `O=C(/C=C\c1ccco1)Nc1nc(-c2ccc3ccccc3c2)cs1` as the compound, how does the “activity change, negative = inhibition” value read?
The value was -1.03%.

Which Potency does the source give for `O=C(CSc1ccc2ccccc2c1)Nc1nc2ccccc2[nH]1` here?
The Potency was 2.82 µM (active).

Which “activity change, negative = inhibition” value does the source give for `O=C(O)COc1ccc2oc3ccccc3c2c1` here?
The value was -17%.

With `CN(C)C(=O)CSc1nc(-c2ccccc2)nc2c1CCCC2` as the compound, how does the Potency read?
The Potency was 17.8 µM (active).

Which Potency does the source give for `O=C(N/N=C/c1ccccc1O)C1CC(=O)N(c2ccc(Cl)cc2)C1` (stereo not given) here?
The Potency was 1.41 µM (active).

With `Cc1cc(C)c2nc(NNC(=O)c3ccc(S(=O)(=O)N4CCc5ccccc5C4)cc3)sc2c1` as the compound, how does the Potency read?
The Potency was 3.16 µM (active).

With `CCCN(CCC)S(=O)(=O)c1ccc(C(=O)Nc2nnc(-c3cc(OC)cc(OC)c3)o2)cc1` as the compound, how does the Potency read?
Its Potency is 1.58 µM (active).

Which “activity change, negative = inhibition” value does the source give for `O=C(CN1c2cccc3cccc(c23)S1(=O)=O)NCc1ccc(Cl)cc1` here?
The value was -8.53%.

With `O=C(N/N=C/c1cc(O)ccc1Br)c1cccnc1` as the compound, how does the Potency read?
The Potency was 3.16 µM (active).

Which Potency does the source give for `Cc1cccc2c1-c1sc(C(=O)Nc3ccccc3N3CCN(C)CC3)cc1CO2` here?
Its Potency is 25.1 µM (active).

Which Potency does the source give for `CNc1ccccc1C(=O)OC(C)C(=O)Nc1ccc(Cl)cn1` (stereo not given) here?
Its Potency is 2 µM (active).

Which Potency does the source give for `Cc1ccc2c(Cl)cc(Cl)c(O)c2n1` here?
Its Potency is 5.62 µM (active).

With `COc1cc(NC(=O)N2CCc3nc(Nc4cc(Cl)cc(Cl)c4)ncc3C2)cc(OC)c1OC` as the compound, how does the Potency read?
The Potency was 3.98 µM (active).

With `CCCOc1ccc(C(=O)C(CN2CCOCC2)c2ccccc2)cc1` (stereo not given) as the compound, how does the Potency read?
Its Potency is 25.1 µM (active).

With `C=CCc1ccccc1OCC(=O)N/N=C/c1ccc(OC(C)=O)cc1OC(C)=O` as the compound, how does the Potency read?
The Potency was 15.8 µM (active).

Which Potency does the source give for `C/C(=N\NC(=O)C1COc2ccccc2O1)c1ccccn1` (stereo not given) here?
The Potency was 0.631 µM (active).

For `CN(C)S(=O)(=O)c1cccc(N2C(=O)CC3(CCCCC3)CC2=O)c1`, which “activity change, negative = inhibition” value is on record?
Its value is -3.73%.

With `Cc1ccc2nc(N(CCCN(C)C)C(=O)c3ccc(S(=O)(=O)N4CCCCCC4)cc3)sc2c1` as the compound, how does the Potency read?
Its Potency is 3.16 µM (active).

Which Potency does the source give for `COc1ccccc1-c1ccc2c(c1)C(C)(Cc1cccc(F)c1)C(=O)N2` (stereo not given) here?
Its Potency is 28.2 µM (active).

For `Cc1sc2ncnc(NCC(O)c3ccc([N+](=O)[O-])cc3)c2c1C` (stereo not given), which Potency is on record?
The Potency was 3.16 µM (active).

Which Potency does the source give for `COc1ccc(O)c(/C=N/NC(=O)c2ccc(OCc3cccc(Br)c3)cc2)c1` here?
Its Potency is 0.891 µM (active).

With `FC(F)(F)c1nc(-c2cccs2)ncc1-c1nnnn1-c1ccc(Cl)cc1` as the compound, how does the Potency read?
Its Potency is 20 µM (active).

For `O=C(Nc1nnc(-c2ccc(F)cc2)o1)c1cc(Cl)sc1Cl`, which Potency is on record?
Its Potency is 15.8 µM (active).

With `Cc1cccc(NC(=O)c2cc(-c3ccccn3)nc3ccccc23)c1C` as the compound, how does the Potency read?
The Potency was 17.8 µM (active).

With `O=C(C(Br)=Cc1ccccc1)c1ccccc1` as the compound, how does the Potency read?
Its Potency is 10 µM (active).

Which Potency does the source give for `O=C(CN1C(=O)c2ccccc2S1(=O)=O)N1CCc2ccccc21` here?
Its Potency is 0.447 µM (active).

Which “activity change, negative = inhibition” value does the source give for `Cc1cc(SCC(=O)NN)c2cc(Br)ccc2n1` here?
Its value is 2.8% [at 57.5 µM].

Which Potency does the source give for `Cc1cc(C(=O)N/N=C/c2cc(Br)ccc2OC(=O)c2ccccc2)n[nH]1` here?
Its Potency is 2.51 µM (active).

Which Potency does the source give for `Cc1cc(C)cc(NC(=O)CCc2nc3sc4c(c3c(=O)[nH]2)CCCC4)c1` here?
The Potency was 0.708 µM (active).

Which Potency does the source give for `O=C1/C(=C/c2ccncc2)CCC/C1=C\c1ccncc1` here?
Its Potency is 5.62 µM (active).

Which Potency does the source give for `COc1ccc(CC(=O)Nc2nc(-c3ccc(F)c(F)c3)cs2)cc1OC` here?
The Potency was 4.47 µM (active).

For `CC(=NNc1nc2ccccc2o1)c1ncccn1`, which Potency is on record?
The Potency was 0.199 µM (active).

Which Potency does the source give for `Cc1ccnc(NC(=O)C2CCN(S(=O)(=O)c3c(C)c(C)cc(C)c3C)CC2)c1` here?
The Potency was 2.24 µM (active).

For `Cc1nnc(SCC(N)=O)n1CC1CCCO1` (stereo not given), which “activity change, negative = inhibition” value is on record?
Its value is -15% [at 57.5 µM].

Which Potency does the source give for `Cc1ccc(Cl)cc1-c1ccc(C=Nc2ccc(N3CCOCC3)cc2)o1` here?
The Potency was 12.6 µM (active).

For `CC(=O)Oc1ccc(Nc2ccccc2)cc1`, which “activity change, negative = inhibition” value is on record?
The value was -27.7%.

Which Potency does the source give for `CC(=O)NC(c1ccc2ccccc2c1)c1ccc2cccnc2c1O` (stereo not given) here?
Its Potency is 0.141 µM (active).

With `Cc1cc(C)nc(N/N=C2/CCCC/C2=C\c2ccccc2)n1` as the compound, how does the Potency read?
Its Potency is 2.82 µM (active).

Which Potency does the source give for `COc1ccc(/C=C/C(=O)c2ccc([N+](=O)[O-])o2)cc1OC` here?
Its Potency is 7.94 µM (active).

For `CN(C)CCC(c1ccc(Br)cc1)c1ccccn1` (stereo not given), which “activity change, negative = inhibition” value is on record?
Its value is -29.7% [at 57.5 µM].

Which “activity change, negative = inhibition” value does the source give for `O=C(CSc1nnnn1-c1ccccc1)Nc1nsc(-c2ccccc2)n1` here?
Its value is -7.49% [at 57.5 µM].

With `COc1cc(NS(=O)(=O)c2ccc(N/C=C(\C#N)c3nc4cc(Cl)ccc4o3)cc2)nc(OC)n1` as the compound, how does the Potency read?
The Potency was 3.98 µM (active).

For `Fc1ccc2[nH]c3c(N4CCc5ccccc5C4)ncnc3c2c1`, which Potency is on record?
Its Potency is 3.98 µM (active).

For `Cc1ccc2cc(C3C(C#N)=C(N)Oc4c3ccc3cccnc43)c(=O)[nH]c2c1` (stereo not given), which Potency is on record?
The Potency was 6.31 µM (active).

For `Cc1ccc(S(=O)(=O)Nc2cccc3cccnc23)cc1`, which Potency is on record?
The Potency was 8.91 µM (active).

Which Potency does the source give for `COc1ccc(N2CCN(C(=O)c3cc4c(C)nc5ccccc5c4o3)CC2)cc1` here?
The Potency was 25.1 µM (active).

Which “activity change, negative = inhibition” value does the source give for `O=C(CN1C(=O)c2ccccc2S1(=O)=O)c1ccc(O)c(O)c1` here?
Its value is -11.2%.

With `Cc1ccc2[nH]c(=O)c(CN(CCCN(C)C)C(=O)Nc3cccc(Cl)c3)cc2c1` as the compound, how does the Potency read?
The Potency was 22.4 µM (active).
